Bioassay records deposited in PubChem BioAssay by National Center for Advancing Translational Sciences (NCATS).
nsP2pro primary: Primary qHTS for inhibitors of NSP2Pro chikungunya virus (CHIKV); hit rate 1.1% among 31,000; FRET peptide cleavage, nsP2pro, fluorescence 1 h; Potency, µM (highest dose often 24.9 µM), hits mostly inhibitors; note: nearly all actives have a fitted effect of over 60% in size
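Recombinant nsP2pro (150 nM) was preincubated with compound 15 min at room temperature in 10 mM Tris-HCl pH 8.0, 0.01% Tween 20. Peptide 2 FRET substrate (2.5 uM) was then added and fluorescence read after 1 h. Seven-point series, up to 25 uM.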
CHIKV nsP2 cell: Secondary cell base assay for inhibitors of NSP2Pro Chikungunya virus (CHIKV). hit rate 10% among 450. cell-based CHIKV nsP2 protease reporter assay. AID 1964100, 2024. shares compounds with nsP2pro primary. Potency, µM (doses to about 51.1 µM), hits mostly inhibitors; note: nearly all actives have a fitted effect of over 70% in size
Target sequence (Q8JUX6 220-798 limits assumed): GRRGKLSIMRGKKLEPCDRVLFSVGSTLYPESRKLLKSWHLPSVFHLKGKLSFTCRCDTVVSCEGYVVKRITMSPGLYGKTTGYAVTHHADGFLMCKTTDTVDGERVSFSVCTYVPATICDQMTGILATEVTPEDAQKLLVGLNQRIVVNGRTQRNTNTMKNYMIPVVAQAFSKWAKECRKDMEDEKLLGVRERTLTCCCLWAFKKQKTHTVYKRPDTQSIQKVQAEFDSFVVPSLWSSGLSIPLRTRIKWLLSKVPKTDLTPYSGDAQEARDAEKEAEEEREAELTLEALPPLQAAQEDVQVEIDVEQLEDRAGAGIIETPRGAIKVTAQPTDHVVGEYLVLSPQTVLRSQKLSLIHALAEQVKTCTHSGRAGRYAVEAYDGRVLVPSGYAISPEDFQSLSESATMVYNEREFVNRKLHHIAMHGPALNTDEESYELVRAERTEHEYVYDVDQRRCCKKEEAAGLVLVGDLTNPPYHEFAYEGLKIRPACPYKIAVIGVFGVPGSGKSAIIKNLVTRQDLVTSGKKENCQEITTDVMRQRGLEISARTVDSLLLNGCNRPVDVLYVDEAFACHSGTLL
NSP2 full ctr: Selectivity profile for inhibitors of NSP2Pro chikungunya virus (CHIKV): Full length NSP2 enzyme counterscreen (CHIKV-NSP2) | shares compounds with nsP2pro primary | hit rate 39% among 410 | Potency, µM (highest dose often 50.7 µM), most hits filed as inhibitors | AID 1964101, 2024 | Full-length CHIKV NSP2 protease enzymatic counterscreen; note: nearly all actives have a fitted effect of over 65% in size
Furin counterscr: Selectivity profile for inhibitors of NSP2Pro chikungunya virus (CHIKV): Human furin counterscreen; Potency, µM (doses to about 50.6 µM), usual class: inhibitors; hit rate 6% among 410; Recombinant human furin enzymatic counterscreen, fluorogenic substrate; AID 1964102, 2024; shares compounds with nsP2pro primary
nsP2 NS23 pep: Selectivity profile for inhibitors of NSP2Pro chikungunya virus (CHIKV): Endogenous NS2/3 peptide Counterscreen; Potency, µM (series often up to 51 µM), actives largely listed as inhibitors; Purified CHIKV nsP2 protease, endogenous NS2/3 peptide cleavage; shares compounds with nsP2pro primary; hit rate 34% among 410; note: nearly all actives have a fitted effect of over 55% in size
Papain counter: Selectivity profile for inhibitors of NSP2Pro chikungunya virus (CHIKV): Papain Counterscreen; shares compounds with nsP2pro primary; purified papain protease activity, enzymatic inhibition; Potency, µM (top dose mostly 51 µM), hits mostly inhibitors; hit rate 5% among 410; AID 1964104, 2024
nsP2pro confirm: Confirmatory qHTS for inhibitors of NSP2Pro chikungunya virus (CHIKV) | AID 1964105, 2024 | shares compounds with nsP2pro primary | Potency, µM (doses to about 25.5 µM), hits mostly inhibitors | hit rate 43% among 410 | CHIKV nsP2 protease enzymatic activity, qHTS; note: nearly all actives have a fitted effect of over 75% in size
HCV NS3 counter: Selectivity profile for inhibitors of NSP2Pro chikungunya virus (CHIKV): NS34A-HCV Counterscreen. AID 1964106, 2024. shares compounds with nsP2pro primary. HCV NS3/4A protease biochemical counterscreen. Potency, µM (highest dose often 50.9 µM), hits mostly inhibitors. hit rate 20% among 410; note: nearly all actives have a fitted effect of over 55% in size
Of the large screens only hits and unclear results are named; the others gave an inactive call (follow-up assays come after a bar, where shown); ! = a repeat was not active. The full list was thinned out, with hits kept by preference. Calls come from the whole dose curve.

CSc1ccc(OCc2ncc([N+](=O)[O-])n2C)cc1	none
Cc1cc(C)nc(NC(=S)N2CCN(c3nc4ccccc4s3)CC2)c1	none
COc1coc(C(=O)NCCC2CN(c3cnn(C)c(=O)c3)CCO2)cc1=O (configuration not stated)	none
Cc1cc(C)nc(NC(=S)N2CCN(c3ncccn3)CC2)c1	none
Cc1ccc(C)c(OCC(=O)N[C@H]2CCOC[C@H]2C2CCOCC2)c1C	none
CCN1C(=O)c2ccccc2Sc2ccc(NC(=O)c3cccc(C)c3)cc21	none
Cc1csc(CN(C)c2ncnc3ccc(-c4ccc5c(c4)OCO5)cc23)n1	none
COc1ccc(S(=O)(=O)c2cc3cc(OC)ccc3oc2=O)cc1	none
FC(F)(F)c1cc(-c2ccc(CNc3nc(-c4ccncc4)nc4ccccc34)cc2)ccn1	none
CC(C)c1ccccc1-c1nc2c(c(NCc3ccc(-c4cccnc4)cc3)n1)CCNC2	none
O=C(NC1CCCCC1)OC[C@H]1C[C@@H]2CCN1C[C@@H]2c1cc(C2CCCC2)nc(-c2ccncc2)n1	nsP2pro primary 7.9µM | CHIKV nsP2 cell inactive | NSP2 full ctr inconclusive | Furin counterscr inconclusive | nsP2 NS23 pep inconclusive | Papain counter inactive | nsP2pro confirm 9µM | HCV NS3 counter 15µM
Cc1cnc(CCN)n1Cc1ccccc1	none
CC(C)CC(=O)N1[C@@H](c2ccco2)[C@@H](CO)C[C@]12CCCCN(CCO)C2=O	nsP2pro primary inconclusive | CHIKV nsP2 cell inactive
C=C1CCC2C(C)(C)CC(=O)CC2(C)C1CCC(C)CCO (configuration not stated)	none
COc1ccc(NC(=O)c2ccc3nc(CCc4ccccc4)oc3c2)cc1	none
Cc1ccc(Cl)cc1NC(=O)c1cnc(N2CCCCC2)c2ccccc12	none
Cc1ccc(-c2cc(C(=O)N3CC[S+](=O)([O-])CC3)c3ccccc3n2)cc1C	none
Cc1ccc(-n2c(C)cc(-c3nnc4n3CCCCC4)c2C)cc1	nsP2pro primary inconclusive | CHIKV nsP2 cell 21µM | NSP2 full ctr inconclusive | Furin counterscr inactive | nsP2 NS23 pep inconclusive | Papain counter inactive | nsP2pro confirm inconclusive | HCV NS3 counter inconclusive
FC(F)(F)c1ccc(-c2nc(NCc3ccc(-c4cccnc4)cc3)c3ccccc3n2)cc1	none
COc1cccc(-c2noc(CN3CCC(c4nc(-c5cccn5C)no4)C3)n2)c1OC (configuration not stated)	none
O=C(c1ccc(-c2cccc(O)c2)nc1)N1CCCN(c2ncccn2)CC1	none
Cc1ccccc1C(=O)Nc1ccc(NC(=O)c2cccs2)cc1	none
Cc1ccc(S(=O)(=O)c2nc(S(=O)(=O)c3ccc(C)cc3)c(NC(C)C)s2)cc1	none
Cc1ccc(S(=O)(=O)Nc2cnccc2C(=O)Nc2ccc(-n3cncn3)cc2)cc1	none
O=C1O[C@@H]2CN(c3ncccn3)C[C@@H]2N1CCc1ccc(F)cc1	none
CC(=O)OC1CC2C(C)(C)C(=O)C=CC2(C)C2CC(=O)C3=C(CCC3C3=CC(O)OC3=O)C12C (configuration not stated)	none
CCCCC1C(=O)N(c2ccccc2)N(c2ccc(O)cc2)C1=O (configuration not stated)	nsP2pro primary 8.81µM | CHIKV nsP2 cell inconclusive | NSP2 full ctr 20.6µM | Furin counterscr inactive | nsP2 NS23 pep 6.51µM | Papain counter inactive | nsP2pro confirm 7.98µM | HCV NS3 counter inactive
Cc1ccc(S(=O)(=O)Nc2cc([N+](=O)[O-])ccc2C(=O)Nc2nc(-c3ccccc3)cs2)cc1	none
Cn1nc(C2CCCC2)cc1[C@H]1CN2CC[C@H]1C[C@@H]2CNC(=O)c1cccs1	none
CCN(CC)C(=S)SSC(=S)N(CC)CC	nsP2pro primary 2.48µM! | CHIKV nsP2 cell 12.6µM | NSP2 full ctr 14.6µM | Furin counterscr inactive | nsP2 NS23 pep 9.19µM | Papain counter inconclusive | nsP2pro confirm 1.79µM | HCV NS3 counter inconclusive
O=C(NC1CCCCC1)O[C@@H]1CO[C@H]2[C@@H]1OC[C@@H]2n1nnnc1-c1ccccc1	none
COc1ccnc(NC(=S)N2CCN(c3cc(C(F)(F)F)cc(C(F)(F)F)c3)CC2)c1	none
